Compounds with a hit are over-represented: about 5.4% of the library has one in this group of screens.
Calb FLC: C. albicans growth inhibition with fluconazole, primary screen, CaCi-2 strain, Alamar Blue fluorescence; C. albicans CaCi-2 (fluconazole-resistant clinical isolate) + fluconazole, 48 h; growth inhibition, % (concentration not given with the values); 300,000 compounds, 0.57% hits;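 active = growth inhibition above about 58% in most replicates, limit read from the data, passing the limit was not always enough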;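 note: all wells also contain fluconazole at 8 µg/ml as a sub-toxic cotreatment; 0% = median of DMSO wells and 100% = median of geldanamycin control wells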
PP5 primary: PP5 phosphatase inhibitors, primary screen, biochemical, fluorescence. Serine/threonine-protein phosphatase 5 (Homo sapiens), P53041. purified PP5c, OMFP substrate fluorescence. inhibition, % at 6.7 µM. 320,000 compounds, 0.18% hits;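 active = inhibition above the campaign's mean inhibition across all tested compounds plus 3 SD, cut at about 9.5% in these data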;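 note: 0% = DMSO only and 100% = 100 µM cantharidin control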
PP1 counter: PP1-alpha phosphatase inhibitors, primary screen, counter-screen for PP5 inhibitor project, biochemical, fluorescence, OMFP substrate, single point. purified PP1alpha. inhibition, % at 6.7 µM. 320,000 compounds, 0.9% hits. AID 2235, 2010;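 active = inhibition above the mean inhibition of all tested compounds plus 3 SD, computed separately for each screening campaign, cut at about 15% in these data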
ALR H2O2 inh: inhibitors of human ALR sulfhydryl oxidase, primary screen, biochemical, H2O2 detection, HRP-luminol luminescence, single point; purified ALR, DTT oxidation; inhibition, % (test concentration not listed); 290,000 compounds, 3.8% hits; AID 485317, 2010;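 active = mean replicate inhibition above about 79%, with every replicate also reaching it, limit read from the data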
CSC inhib: cancer stem cell viability inhibitors, primary screen, luminescence. cancer stem cell-like cells viability. inhibition, % at 7.5 µM. 300,000 compounds, 1.1% hits; in the data active = inhibition above about 75%; tested in HMLE shEcad cells
* = called active by the depositor; · = no result shown.

SMILES	Calb FLC	PP5 primary	PP1 counter	ALR H2O2 inh	CSC inhib
Cc1cc(NC2CCCCC2)nc(NCc2ccccc2)n1	0.6	0.4	5.7	-8.2	16.0
c1ccc(CNc2nc(N3CCN(Cc4ccccc4)CC3)nc3ccccc23)cc1	-0.9	4.0	6.0	-9.1	97.9*
Cc1ccc(NC(=O)c2cc(S(=O)(=O)N3CCCC3)cn2C)cc1	4.8	-3.1	-4.0	4.6	-9.5
CC(C)CCc1c(O)nc(SCC(C)C)[nH]c1=O	-0.3	-2.1	-6.8	88.7*	-21.7
Cc1ccc2c(c1)c1c(n2CC(O)CNC2CCCC2)CCCC1 (stereo not given)	-9.6	-0.8	1.2	89.2*	7.8
CCOc1ccccc1N1C(=O)CC(Nc2ccc(N3CCOCC3)cc2)C1=O (stereo not given)	-5.0	1.1	2.6	98.3*	-4.8
Cc1ccc2c(C)c(C(=O)NCCN3CCCC(O)C3)oc2c1C (stereo not given)	-6.8	-0.1	-2.8	-3.8	-16.4
O=C(Nc1cccc(-c2ccc(N3CCCCC3)nn2)c1)C(F)(F)F	0.3	3.4	-4.0	91.6*	32.4
CCOC(=O)c1c(NC(=O)c2ccc(Br)o2)sc(C)c1CC	2.2	-0.7	-3.2	5.7	6.3

Screens: PubChem BioAssay, several laboratories
